Experimental data: PubChem BioAssay
“And” between values parts separate entries of the source, which are not always exact repeats. Equal values may be shown once. The source made the active and inactive calls.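 The calls were made as follows, unless noted: active = thallium flux through the channel raised or lowered by more than 3 SD from vehicle-only wells, actives on both sides; inactive = the rest.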

Tests used:
[1] = signal quenchers or enhancers, Cy5 substrate/SSB – biochemical, NIH Clinical Collection, E. coli SSB, artefact control for HCV NS3 helicase inhibitor project (AID 743268; call rule not given here); settings: Cy5-oligo bound E. coli SSB, fluorescence interference
[2] = system: Hepatitis C virus NS3 helicase; assay: blockers of NS3h binding to DNA – biochemical, fluorescence polarization, NIH Clinical Collection, primary screen (AID 743270; call rule not given here); settings: NS3 helicase binding to Cy5-dT15 DNA, stronger effect = higher value, concentration not given here
[3] = target: Single-stranded DNA-binding protein (Escherichia coli (strain K12)) (UniProt P0AGE0); assay: SSB-ssDNA binding inhibitors – biochemical, fluorescence polarization, NIH Clinical Collection, counter-screen for HCV NS3 helicase inhibitor project (AID 743271; in the data active = inhibition above about 28%); settings: E. coli SSB-DNA binding, stronger effect = higher value, concentration not given here
[4] = compounds distorting NS3 helicase fluorescence signal – biochemical, NIH Clinical Collection, artefact control for HCV NS3 helicase inhibitor project (AID 743272; call rule not given here;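 also: HCV NS3 helicase with a Cy5 labelled single stranded DNA probe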); settings: fluorescence interference counterscreen, HCV NS3 helicase assay; stronger effect = lower value
[5] = target: 6-phosphogluconate dehydrogenase, decarboxylating (Homo sapiens) (UniProt P52209); assay: inhibition of human phosphogluconate dehydrogenase – biochemical, recombinant enzyme, NADPH absorbance, primary screen (AID 1159550;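 active = at least 20% inhibition of 6-phosphogluconate dehydrogenase activity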); settings: recombinant 6PGD, NADPH absorbance 341 nm; at 10 µM; stronger effect = higher value
Chain of 6-phosphogluconate dehydrogenase, decarboxylating (Homo sapiens) (P52209 whole entry, looked up): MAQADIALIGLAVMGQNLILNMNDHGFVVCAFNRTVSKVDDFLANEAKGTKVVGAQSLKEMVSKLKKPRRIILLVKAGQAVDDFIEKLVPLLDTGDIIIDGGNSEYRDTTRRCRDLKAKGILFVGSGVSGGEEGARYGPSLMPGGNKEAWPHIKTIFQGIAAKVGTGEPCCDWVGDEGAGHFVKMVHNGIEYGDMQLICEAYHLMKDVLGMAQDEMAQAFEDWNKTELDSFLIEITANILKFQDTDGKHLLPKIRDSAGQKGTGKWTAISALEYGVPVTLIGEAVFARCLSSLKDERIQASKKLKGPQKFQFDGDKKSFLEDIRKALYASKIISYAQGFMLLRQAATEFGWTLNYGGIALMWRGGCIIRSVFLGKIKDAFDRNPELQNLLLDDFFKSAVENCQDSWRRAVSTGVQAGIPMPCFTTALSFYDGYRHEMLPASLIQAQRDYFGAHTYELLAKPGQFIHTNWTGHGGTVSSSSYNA

[6] = modulation of C. elegans fzo-1 (AID 1259413; call rule not given here;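 also: fzo-1 mutant C. elegans worms in liquid wells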); settings: C. elegans fzo-1 modulator screen, mean read-out; stronger effect = higher value
[7] = EMT-state selective cytotoxicity in co-culture – imaging, PC-3E GFP, TEM4-18 mCherry, primary screen (AID 1345086;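 active = compounds killing one labelled cell type while sparing the other, by normalised counts and ratio limits, not self-fluorescent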;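 as to all read-outs here: cells exposed to compound for 72 h before imaging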;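 as to red/green cell ratio (normalised): normalised mesenchymal count divided by normalised epithelial count so high means epithelial killing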); settings: PC-3E GFP / TEM4-18 mCherry co-culture, imaging cell counts, at 1 µM; for red/green cell ratio (normalised): actives lie on both sides, counts scaled to control wells, 1 = unselective
[8] = MELAS cybrid and Rieske KO viability enhancers – cell-based, MELAS cybrids, Rieske KO mouse fibroblasts, CellTiter-Glo, primary screen (AID 1508586;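 active = mean z-score across replicates of 1.96 or higher in either the MELAS or the Rieske mutant cell line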;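 also: z relative to plate mean and SD of compound and empty wells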); settings: low glucose
[9] = target: Mitogen-activated protein kinase 7 (Homo sapiens) (UniProt Q13164); assay: Gal4-ERK5 driven luciferase induction – cell-based, HTS, primary screen (AID 1508626;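 active = luciferase signal above three times the same-plate solvent-only control wells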;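 also: luciferase driven by Gal4-ERK5 fusion binding five Gal4 sites before minimal TATA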); settings: HeLa Gal4-ERK5 transactivation, 18 h, at 5 µM, stronger effect = higher value
Chain of Mitogen-activated protein kinase 7 (Homo sapiens) (Q13164 whole entry, looked up, the tested form may be a part): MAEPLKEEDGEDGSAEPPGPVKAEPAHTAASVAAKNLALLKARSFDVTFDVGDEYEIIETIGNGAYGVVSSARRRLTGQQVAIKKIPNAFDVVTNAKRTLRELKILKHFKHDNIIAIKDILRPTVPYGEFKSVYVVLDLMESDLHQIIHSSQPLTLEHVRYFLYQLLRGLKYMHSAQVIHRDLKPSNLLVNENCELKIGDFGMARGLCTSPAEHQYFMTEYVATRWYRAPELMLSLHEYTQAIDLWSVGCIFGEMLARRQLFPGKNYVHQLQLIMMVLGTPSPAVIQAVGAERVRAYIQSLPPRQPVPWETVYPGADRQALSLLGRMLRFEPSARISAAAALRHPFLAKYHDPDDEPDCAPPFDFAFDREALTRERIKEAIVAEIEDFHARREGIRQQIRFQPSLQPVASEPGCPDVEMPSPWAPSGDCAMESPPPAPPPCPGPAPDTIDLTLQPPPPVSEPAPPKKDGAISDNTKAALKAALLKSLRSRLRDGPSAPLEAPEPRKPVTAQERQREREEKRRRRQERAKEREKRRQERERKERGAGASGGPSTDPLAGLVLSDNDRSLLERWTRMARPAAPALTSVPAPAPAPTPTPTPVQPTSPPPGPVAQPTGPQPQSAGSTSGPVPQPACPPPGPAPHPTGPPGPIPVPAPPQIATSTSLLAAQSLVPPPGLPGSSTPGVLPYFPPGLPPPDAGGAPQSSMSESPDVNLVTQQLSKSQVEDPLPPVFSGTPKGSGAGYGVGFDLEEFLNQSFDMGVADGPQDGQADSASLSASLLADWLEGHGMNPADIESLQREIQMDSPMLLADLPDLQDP

[10] = galactose survival enhancers in mitochondrial complex I cybrids – cell-based, galactose medium, ATP luminescence, primary screen (AID 1645843;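 active = z-score of at least 1.8 in each of two replicates, scored against plate mean and spread of sample wells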;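 also: positive z means more ATP and so rescue of galactose-driven cybrid death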); settings: complex I mutant cybrid cells, 72 h, stronger effect = higher value
[11] = system: F380Y; assay: BK channel mutant inhibitors and activators – cell-based, U2OS BacMam, thallium flux, beta subunits, selectivity assay, profiling panel (AID 1259406); settings: U2OS BacMam BK variants, at 30 µM;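 also: initial slope of Thallos dye fluorescence rise after thallium is added; log ratio against the mean of 0.3% DMSO vehicle wells on the same plate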
[12] = system: F380Y/beta1; assay: as above; settings: U2OS BacMam BK variants, at 30 µM
[13] = system: F380Y/beta2Delta; assay: as above; settings: U2OS BacMam BK variants, at 30 µM
[14] = target: Calcium-activated potassium channel subunit alpha-1 (Homo sapiens) + Leucine-rich repeat-containing protein 26 (Homo sapiens) (UniProt Q12791+Q2I0M4); assay: as above; settings: U2OS BacMam BK variants, F380Y/Slo1WT/gamma1, at 30 µM
Chain of Calcium-activated potassium channel subunit alpha-1 (Homo sapiens) + Leucine-rich repeat-containing protein 26 (Homo sapiens) (Q2I0M4 whole entry, looked up, one chain of several): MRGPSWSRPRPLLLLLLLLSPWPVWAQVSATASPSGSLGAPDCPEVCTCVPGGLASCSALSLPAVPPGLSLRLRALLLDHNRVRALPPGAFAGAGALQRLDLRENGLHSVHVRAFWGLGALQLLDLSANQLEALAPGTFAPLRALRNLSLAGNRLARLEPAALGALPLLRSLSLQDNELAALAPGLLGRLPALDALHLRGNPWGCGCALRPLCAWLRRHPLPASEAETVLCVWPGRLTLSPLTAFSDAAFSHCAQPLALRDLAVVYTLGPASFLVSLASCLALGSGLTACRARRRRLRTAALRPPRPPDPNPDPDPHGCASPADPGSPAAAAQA

[15] = system: R275C; assay: as above; settings: U2OS BacMam BK variants, at 30 µM
[16] = system: R275C/beta1; assay: as above; settings: U2OS BacMam BK variants, at 30 µM
[17] = system: R275C/beta2Delta; assay: as above; settings: U2OS BacMam BK variants, at 30 µM
[18] = P. berghei load reduction in hepatocytes – cell-based, HepG2, luciferase luminescence, HepG2 viability, primary screen (AID 624349; in the data active = parasite load remaining mostly below about 12%, no sharp cut-off; inactive = mostly above about 10%;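 also: 100% = mean of DMSO negative control wells on the same plate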); settings: P. berghei liver stage in HepG2, luciferase luminescence, concentration not given here; parasite load remaining: stronger effect = lower value; viability: measured here: HepG2 viability without parasites
[19] = viability loss with induced miR-34 in A549 – imaging, A549 dox-inducible miR-34, nuclei and caspase counts, primary screen (AID 1347080;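 active = compounds whose cell count with miR-34 switched on is under 0.7 times the count with it off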); settings: A549 miR-34 inducible, Hoechst nuclei count, 48 h
[20] = measured here: epithelial PC-3E GFP cell survival
[21] = measured here: mesenchymal TEM4-18 mCherry cell survival
[22] = MELAS cybrid survival, CellTiter-Glo 48 h, stronger effect = higher value
[23] = Rieske KO mouse fibroblast survival, CellTiter-Glo 72 h
[24] = stronger effect = lower value, cell number ratio, induced over uninduced
[25] = measured here: relative caspase fold change +Dox/-Dox
[26] = measured here: total cells with miR-34 induction, stronger effect = lower value
[27] = measured here: total cells without miR-34 induction

CC(CCc1ccccc1)NCC(O)c1ccc(O)c(C(N)=O)c1 (stereo unspecified)
0.93: normalised cell number [7, 20]
-0.173 and -0.159: z-score [8, 23]
inactive: fluorescence ratio [1] 1.06 | inhibition [2] -2.27% | inhibition [3] -5.05% | fluorescence ratio [4] 1.02 | inhibition [5] 0.489% | mean signal [6] 243 | red/green cell ratio (normalised) [7] 1.34 | z-score [8, 22] -0.172 and 0.637 | luciferase signal [9] 116 AU | z-score [10] -0.94 and 0.995 | log fold change Tl+ flux [11] 0.0689 | log fold change Tl+ flux [12] 0.0226 | log fold change Tl+ flux [13] 0.0329 | log fold change Tl+ flux [14] 0.00974 | log fold change Tl+ flux [15] -0.0121 | log fold change Tl+ flux [16] 0.0332 | log fold change Tl+ flux [17] 0.0956
1.24: normalised cell number [7, 21]

CN1CCN(CC/C=C2/c3ccccc3Sc3ccc(S(=O)(=O)N(C)C)cc32)CC1
inactive: inhibition [5] 2.11% | mean signal [6] 215 | luciferase signal [9] 108 AU

O=C(O)[C@H](O)[C@@](O)(Cc1ccc(O)cc1)C(=O)O
0.73: normalised cell number [7, 20]
inactive: inhibition [5] 12.5% | red/green cell ratio (normalised) [7] 1.3
0.94: normalised cell number [7, 21]

C[C@]12CC[C@@H](O)C[C@H]1CCc1ccccc12
inactive: inhibition [5] -3.83% | red/green cell ratio (normalised) [7] 1.08
1.17: normalised cell number [7, 21]
1.09: normalised cell number [7, 20]

C[C@]12CC[C@@H]3c4ccc(O)cc4CC[C@H]3[C@@H]1CC[C@@H]2O
-0.193 and 1.1: z-score [8, 23]
inactive: fluorescence ratio [1] 1 | inhibition [2] 2.77% | inhibition [3] -0.87% | fluorescence ratio [4] 0.97 | inhibition [5] -7.69% | z-score [8, 22] 1.01 and 0.292 | luciferase signal [9] 184 AU | z-score [10] 0.115 and -0.055 | log fold change Tl+ flux [11] 0.0249 | log fold change Tl+ flux [13] -0.0581 | log fold change Tl+ flux [14] 0.072 | log fold change Tl+ flux [15] 0.021 | log fold change Tl+ flux [16] 0.0222 | log fold change Tl+ flux [17] -0.0294

COc1ccc2c(=O)c(OC)c(-c3ccccc3)oc2c1
1.02: normalised cell number [7, 21]
inactive: inhibition [5] 5.12% | red/green cell ratio (normalised) [7] 0.95
1.07: normalised cell number [7, 20]

Cc1ccc(N(CC2=NCCN2)c2cccc(O)c2)cc1
0.97: normalised cell number [7, 21]
-0.0354 and 0.524 and 0.332: z-score [8, 23]
0.96: normalised cell number [7, 20]
inactive: inhibition [5] -2.41% | mean signal [6] 229 | red/green cell ratio (normalised) [7] 1 | z-score [8, 22] 0.136 and 0.319 and 0.784 | luciferase signal [9] 116 AU | z-score [10] -0.355 and 0.035

CN(C)CCC(c1ccc(Cl)cc1)c1ccccn1 (stereo unspecified)
active: log fold change Tl+ flux [16] 0.0906
0.675 and 0.216 and -0.121: z-score [8, 23]
inactive: fluorescence ratio [1] 1.05 | inhibition [2] -1.98% | inhibition [3] -3.95% | fluorescence ratio [4] 1.02 | inhibition [5] 14.7% | mean signal [6] 225 | red/green cell ratio (normalised) [7] 1.02 | z-score [8, 22] -0.0722 and 0.91 and 0.217 | log fold change Tl+ flux [11] 0.0819 | log fold change Tl+ flux [12] -0.0189 | log fold change Tl+ flux [13] 0.0184 | log fold change Tl+ flux [14] -0.0284 | log fold change Tl+ flux [15] -0.059 | log fold change Tl+ flux [17] 0.0118
0.91: normalised cell number [7, 20]
0.93: normalised cell number [7, 21]

CCN1CCN(C(=O)N[C@@H](C(=O)N[C@@H]2C(=O)N3[C@@H]2SC(C)(C)[C@@H]3C(=O)O)c2ccccc2)C(=O)C1=O
0.573 and 0.405: z-score [8, 23]
2.92 and 0.912 and 1.53: fold change [19, 25]
active: log fold change Tl+ flux [15] -0.096
89.8% and 93.5% and 71.5%: viability [18]
11400 and 10400 and 11200: cell count [19, 27]
inactive: parasite load remaining [18] 50.1% and 75.4% and 36.6% | fluorescence ratio [1] 0.99 | inhibition [2] -3.18% | inhibition [3] -1.24% | fluorescence ratio [4] 0.98 | inhibition [5] 12.4% | mean signal [6] 257 | fold change [19, 24] 0.928 and 0.85 and 0.888 | z-score [8, 22] 0.757 and -0.0978 | luciferase signal [9] 72 AU | z-score [10] 0.5 and 0.93 | log fold change Tl+ flux [11] -0.0272 | log fold change Tl+ flux [12] 0.00225 | log fold change Tl+ flux [13] -0.0244 | log fold change Tl+ flux [14] -0.00699 | log fold change Tl+ flux [16] 0.0207 | log fold change Tl+ flux [17] -0.0292
10600 and 8860 and 9900: cell count [19, 26]

CCCCC(=O)O[C@H]1CC[C@H]2[C@@H]3CCc4cc(O)ccc4[C@H]3CC[C@]12C
-0.171: z-score [8, 23]
6120: cell count [19, 26]
6090: cell count [19, 27]
2.83: fold change [19, 25]
inactive: parasite load remaining [18] 36.5% | fluorescence ratio [1] 1.02 | inhibition [2] 3.18% | inhibition [3] 4.1% | fluorescence ratio [4] 0.91 | inhibition [5] 6.29% | fold change [19, 24] 1 | z-score [8, 22] -1.02 | luciferase signal [9] 84 AU | z-score [10] -1.51 | log fold change Tl+ flux [11] 0.0324 | log fold change Tl+ flux [12] -0.0484 | log fold change Tl+ flux [13] 0.0462 | log fold change Tl+ flux [14] 0.00253 | log fold change Tl+ flux [15] 0.0329 | log fold change Tl+ flux [16] 0.0221 | log fold change Tl+ flux [17] -0.00327
98.1%: viability [18]

COc1ccc2c3c1O[C@H]1C[C@@H](O)C=C[C@@]31CCN(C)C2
inactive: fluorescence ratio [1] 1.03 | inhibition [2] -2.77% | inhibition [3] -3.95% | fluorescence ratio [4] 1 | inhibition [5] 6.78% | mean signal [6] 226 | red/green cell ratio (normalised) [7] 1.15 | z-score [8, 22] 0.162 and -0.253 | luciferase signal [9] 64 AU | z-score [10] 0.28 and 0.575 | log fold change Tl+ flux [11] 0.0204 | log fold change Tl+ flux [13] 0.0272 | log fold change Tl+ flux [14] -0.0208 | log fold change Tl+ flux [15] 0.0192 | log fold change Tl+ flux [16] -0.00593 | log fold change Tl+ flux [17] 0.0478
1.15: normalised cell number [7, 21]
0.459 and -0.846: z-score [8, 23]
1: normalised cell number [7, 20]
